Drawing on PubChem BioAssay (NCATS), this text covers outcome, Potency and max response for nine compounds.

The structures appear in SMILES notation. Inconclusive results are not listed. Values without a mark were called inactive. Calls of active or inactive are those of the source. Unless noted, the call rests on the fitted dose curve; in most records, active means well fitted curve in the direction sought with a large enough effect; inconclusive means small, poorly fitted or top-dose-only effect, or another doubt; inactive means no such curve, though single readings can be large; an effect the other way counts as inactive or inconclusive. *1 amine or outer side, *2 acyl side, *3 side chain or, on linkers, in order; H or OH if unused. Where a SMILES comes first, the peptide text is derived from it. [ ]: non-standard residue; d: D form. X5 = CC(CC(O[*:1])C(=O)[*:2])C(=O)O; NMeV = CN[CH](C(=O)O)C(C)C; NMeA = CN[CH](C)C(=O)O; βAla = NCCC(=O)O

Test [1] is described as follows: P-glycoprotein substrates identified in KB-8-5-11 adenocarcinoma cell line, qHTS therapeutic library screen (AID 1346987). Further: nearly all actives have a fitted effect of over 65% in size. Further: potency means the concentration at half of the fitted maximal effect. In short, it runs like this:
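Compounds are pinned in dose-response onto KB-8-5-11 cells (500 cells/well, colchicine-free medium) and left 72 h at 37 degree C. CellTiter-Glo luminescence then yields AC50 values.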
A general note: Quantitative high-throughput screening tests each substance at several concentrations.

For test [2], the system named is Zika virus NS2B-NS3 protease (unlinked complex). In words: Primary screen GU Rhodamine qHTS for Zika virus inhibitors: Unlinked NS2B-NS3 protease assay (AID 1347159). Further: on the % scale 0 is the no-effect control and ±100 the full control effect; nearly all actives have a fitted effect of over 60% in size. In short, it runs like this:
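In dose–response format, inhibition of unlinked protease (25 nM) was measured with 1.5 microM bis-peptide Rhodamine110 substrate. Aprotinin served as the intraplate control.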

The subject of test [3] is CRL-7250. Kind of test: Cytotoxic Profiling of Annotated Libraries Using Quantitative High-Throughput Screening (AID 1296008). Further: nearly all actives have a fitted effect of over 60% in size. Further: potency means the concentration at half of the fitted maximal effect. On max response: on the % scale 0 is the no-effect control and ±100 the full control effect. The settings on record: Five cell lines viability, CellTiter-Glo ATP luminescence, 48-72 h; max response: stronger effect = lower value. An outline of the steps:
(§1)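 Cytotoxicity was measured as CellTiter-Glo ATP luminescence, read after 10 min at room temperature. Compound treatment of the cells lasted 48 or 72 hr at 37 degrees Celsius in a qHTS format.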
In general terms: Cellular ATP, detected with luciferase, serves as a proxy for viable cell number.

The next test has as its system KB-3-1. The description is as above. The settings on record: Five cell lines viability, CellTiter-Glo ATP luminescence, 48-72 h; max response: stronger effect = lower value. An outline of the steps: as §1
Another test deals with NIH3T3. Kind of test: qHTS assay to identify novel small-molecules to repurpose for Merkel cell carcinoma treatment (AID 1296009). Further: nearly all actives have a fitted effect of over 60% in size. To be noted: MCC and control cell lines, CellTiter-Glo viability, 72 h; at 44.8 µM (top of the series) unless noted. In short, it runs like this:
(§2)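 Cell viability, measured as CellTiter-Glo luminescence, was normalized between DMSO and no-cell wells. The cells had been exposed to 8- or 11-point compound dilutions for 72 hr at 37 degree celsius.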

A further test relates to HACAT. Described as above. The settings on record: MCC and control cell lines, CellTiter-Glo viability, 72 h; at 44.8 µM (top of the series) unless noted. In short, it runs like this:
as §2

The test system of a further test is HeLa. Kind of test: Primary qHTS to identify gynecologic anti-cancer compounds using libraries of approved drugs and bioactive compounds (AID 1345084). Further: nearly all actives have a fitted effect of over 55% in size. Further: potency means the concentration at half of the fitted maximal effect. To be noted: Gynecologic cancer cell panel viability, ATPlite luminescence, 48 h; series mostly up to 57.5 µM. In short, it runs like this:
(§3)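 Cells, 1,000 per well, were allowed to settle for 16 h at 37 C before compound addition. Five concentrations were tested for 48 h, and viability was read by ATPlite luminescence after 15 min at room temperature.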

The next test has as its system SKOV3. The description is as above. To be noted: Gynecologic cancer cell panel viability, ATPlite luminescence, 48 h; series mostly up to 57.5 µM. In short, it runs like this: as §3
Test [4] can be described thus: P-glycoprotein substrates identified in KB-3-1 adenocarcinoma cell line, qHTS therapeutic library screen (AID 1346986). Further: nearly all actives have a fitted effect of over 60% in size. In short, it runs like this: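 Viability read by CellTiter-Glo after 72 h compound exposure in dose-response of KB-3-1 and KB-8-5-11 (P-gp-high) cells. Hits needed AC50 < 10 uM, >50% maximum response and curve class -1.1 to -2.4. Cherry-picks retested ± tariquidar, including pcDNA/MDR-19 HEK-293 pair.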

Test [5] can be described thus: Primary qHTS for inhibitors of nuclear receptor binding SET domain protein 2 (NSD2) in an isogenic RCH-ACV NSD2 p.E1099K mutant (9B) (AID 1645876). Further: nearly all actives have a fitted effect of over 70% in size. Further: potency means the concentration at half of the fitted maximal effect.
Test [6] deals with Cytochrome P450 2D6 (Homo sapiens) (UniProt P10635). In words: Cytochrome P450 family 2 subfamily D member 6 (CYP2D6) small molecule antagonists: luciferase biochemical (cell-free) qHTS assay (AID 1645840; active means well fitted curve in the direction sought with a large enough effect in the repeat runs; an effect the other way counts as inactive or inconclusive; further: potency means the concentration at half of the fitted maximal effect; nearly all actives have a fitted effect of over 55% in size). An outline of the steps:
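P450-Glo CYP2D6 system: proluciferin substrate converted by enzyme to luciferin, read by luminescence proportional to activity. Enzyme-substrate mix with compound 10 min at room temperature, then NADPH regeneration 1 h before detection reagent.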

Test [7] in a line: Primary qHTS for inhibitors of nuclear receptor binding SET domain protein 2 (NSD2) in an RCH-ACV wild type WT cells (2C) (AID 1645877). Further: potency means the concentration at half of the fitted maximal effect; nearly all actives have a fitted effect of over 70% in size.
Test [8] concerns the target Cytochrome P450 2C9 (Homo sapiens) (UniProt P11712). Kind of test: Cytochrome P450 family 2 subfamily C member 9 (CYP2C9) small molecule antagonists: luciferase biochemical (cell-free) qHTS assay (AID 1645842; active means well fitted curve in the direction sought with a large enough effect in the repeat runs; an effect the other way counts as inactive or inconclusive; further: potency means the concentration at half of the fitted maximal effect; nearly all actives have a fitted effect of over 55% in size). In short, it runs like this: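 P450-Glo CYP2C9 system: proluciferin substrate with enzyme in mix containing 0.4% BSA, 10 min at room temperature, then NADPH regeneration solution added and incubated 1 h at 37C. Detection reagent stopped reaction; luminescence read after 20 min as RLU.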

For test [9], the system named is CRL-7250. In words: qHTS assay to identify novel small-molecules to repurpose for Merkel cell carcinoma treatment (AID 1296009). Further: nearly all actives have a fitted effect of over 60% in size. The settings on record: MCC and control cell lines, CellTiter-Glo viability, 72 h; series mostly up to 92 µM. In short, it runs like this:
as §2

Cytochrome P450 2D6 (Homo sapiens), sequence (P10635 whole entry, looked up): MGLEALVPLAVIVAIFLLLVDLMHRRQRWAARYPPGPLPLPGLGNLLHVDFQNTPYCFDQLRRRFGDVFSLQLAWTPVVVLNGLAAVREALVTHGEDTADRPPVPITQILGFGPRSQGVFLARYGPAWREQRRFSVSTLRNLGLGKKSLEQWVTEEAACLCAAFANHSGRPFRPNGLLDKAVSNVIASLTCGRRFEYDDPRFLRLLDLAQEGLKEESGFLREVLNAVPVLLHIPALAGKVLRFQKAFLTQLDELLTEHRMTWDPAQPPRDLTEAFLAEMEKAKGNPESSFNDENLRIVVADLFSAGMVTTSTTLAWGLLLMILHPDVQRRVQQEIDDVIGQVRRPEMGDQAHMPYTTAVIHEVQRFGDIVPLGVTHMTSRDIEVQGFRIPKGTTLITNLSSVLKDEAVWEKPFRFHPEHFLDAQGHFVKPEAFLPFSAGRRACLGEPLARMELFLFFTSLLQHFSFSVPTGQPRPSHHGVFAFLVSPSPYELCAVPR
Cytochrome P450 2C9 (Homo sapiens), sequence (P11712 whole entry, looked up): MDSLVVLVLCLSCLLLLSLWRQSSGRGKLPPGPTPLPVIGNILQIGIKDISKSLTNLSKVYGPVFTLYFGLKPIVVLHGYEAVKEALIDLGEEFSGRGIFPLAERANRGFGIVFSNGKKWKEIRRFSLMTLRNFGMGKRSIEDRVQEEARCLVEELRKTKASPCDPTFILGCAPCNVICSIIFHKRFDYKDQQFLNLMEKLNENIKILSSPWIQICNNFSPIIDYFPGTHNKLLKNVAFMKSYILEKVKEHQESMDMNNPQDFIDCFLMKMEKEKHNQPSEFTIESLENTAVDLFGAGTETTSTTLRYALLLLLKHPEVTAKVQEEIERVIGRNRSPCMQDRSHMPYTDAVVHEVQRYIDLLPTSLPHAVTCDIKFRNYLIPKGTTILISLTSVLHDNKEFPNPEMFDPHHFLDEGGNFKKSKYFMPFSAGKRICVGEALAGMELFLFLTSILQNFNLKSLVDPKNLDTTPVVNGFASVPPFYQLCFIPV

`C[C@H]1CC[C@@H]2[C@@H](C)[C@H]3[C@H](C[C@H]4[C@@H]5CC=C6CC(O[C@@H]7O[C@H](CO)[C@@H](O)[C@H](O[C@@H]8O[C@H](CO)[C@@H](O)[C@H](O)[C@H]8O)[C@@H]7O[C@@H]7O[C@@H](C)[C@H](O)[C@@H](O)[C@H]7O)CC[C@]6(C)[C@H]5CC[C@]34C)N2C1` (some centres not stated): the outcome is “inactive [at 9.29 µM]” in [1] and “inactive [at 9.27 µM]” in the test with NIH3T3. The Potency entry in [2] is “inactive”. Besides, the results for the max response with CRL-7250 [3] and in the test on KB-3-1 were -16.5% and 2.33%, respectively.
`CCC(C)C1NC(=O)C(C(C)=O)=C1O` (configuration not stated): the values for the max response in the test with CRL-7250 [3] and with KB-3-1 were -9.18% and -22.8%, respectively. In addition, the outcome with HACAT was “inactive [at 92 µM]”. Also, the Potency result with HeLa and with SKOV3 was “inactive” in each case.
`CCC(C)C1NC(=O)C2CCCN2C(=O)C(CC(C)C(=O)O)OC(=O)CCNC(=O)C(C)N(C)C(=O)C(C(C)C)N(C)C1=O` (configuration not stated) (cyclo([X5]PI[NMeV][NMeA][βAla]); configuration not given here): the Potency result (in test [4]; in [1]; in test [2]; in test [5]; in the test with HeLa; in the test on SKOV3) was “inactive” each time. In the test with CRL-7250 [3], the max response is -24.2%. In addition, the compound was called inactive in the test on KB-3-1.
Consider `c1ccc(C2(c3ccccc3)OC[C@@H]([C@H]3CCCCN3)O2)cc1`, for which the Potency result (in test [2]; with HeLa; in the test on SKOV3) was “inactive” in each case. In addition, the Potency in test [6] was 849 nM (active). Further, the max response in the test on CRL-7250 [3] is -2.49%; in the test with KB-3-1, -9.58%.
As for `C[C@]12CC[C@@H](O[C@@H]3O[C@H](CO)[C@@H](O)[C@H](O)[C@H]3O)C[C@@]1(O)CCC1C2CC[C@]2(C)[C@@H](C3=CC(=O)OC3)CC[C@]12O` (some centres not stated), the Potency in test [1] was 159 nM (active); in test [5], 79.6 nM (active); in test [7], 112 nM (active); in the test with CRL-7250 [3], 126 nM (active); in the test with KB-3-1 it was 200 nM (active); in the test with HeLa, 398 nM (active). Moreover, the Potency in the test with SKOV3 was 355 nM (active). Moreover, the outcome in the test on NIH3T3 is “inactive [at 17.4 µM]”.
`CCCN(CCC)CCc1ccc(OC)c(OCCc2ccccc2)c1`: the Potency result (in test [4]; in test [1]; in [2]; in the test on HeLa; with SKOV3) was “inactive” in each case. Besides, the Potency in test [6] was 213 nM (active). In the test on CRL-7250 [3], the max response is 3.48%. The compound was classed as inactive in the test on KB-3-1.
`COc1ccc2[nH]c(-c3ccccc3)c(CCN(C)C)c2c1`: the Potency entry (in test [1]; in test [2]; in the test on CRL-7250 [9]; in the test on HeLa; in the test with SKOV3) was “inactive” in each case. Also, the results for the Potency in test [6] and in [8] were 2130 nM (active) and 16900 nM (active), respectively. In addition, the compound was called inactive in the test on CRL-7250 [3] and with HACAT.
In the case of `CC(=O)O[C@H]1C[C@@H](C)O[C@H]2O[C@@H]3CC4CC[C@@H]5C(CC[C@]6(C)[C@@H](C7=CC(=O)OC7)CC[C@]56O)[C@@]4(C=O)C[C@H]3O[C@]21O` (some centres not stated), the Potency in test [5] was 48.3 nM (active); in test [7], 68.2 nM (active); in the test on CRL-7250 [3], 43.2 nM (active); in the test on KB-3-1, 68.5 nM (active); with HeLa, 126 nM (active); with SKOV3, 112 nM (active).
With `CC1=CC2/C=C(\C)CCC(O)C(O)/C=C/C(=O)OC23C(=O)NC(CC(C)C)C3C1C` (configuration not stated), the Potency entry (in test [1]; in [2]; in the test with HeLa) was “inactive” throughout. Besides, the Potency in [5] is 8930 nM (active). Moreover, the values for the max response with CRL-7250 [3] and in the test on KB-3-1 were -26.9% and 9.99%, respectively. For the same compound, in the test with HACAT, the outcome was “inactive [at 17.4 µM]”.
